Assays:
Experiment in all cases: PBM binding z-score (relative to random genomic background probes); higher = stronger binding; sequences stand for … in GC…GCGATTGACAGCGTAGAATGAAGG
[1] = tested on: FXR:RXRa (NR concentration 270 nM, RXRa partner concentration 90 nM)
How it was run: (§1)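 Custom Agilent 4×180K protein-binding microarrays carried double-stranded probes, each with a 34-nt variable region. These regions held direct-repeat seeds, single-nucleotide variants, half-site ablations and random human genomic background sequences. Ligand-free nuclear receptor dimers were incubated on the arrays for 1 h, antibodies against each partner (one per run) detected binding, and scanned fluorescence was regression-normalized. Binding z-scores take the random background probes as reference.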

[2] = tested on: LXRa:RXRa (NR concentration 270 nM, RXRa partner concentration 90 nM)
How it was run: as §1

[3] = tested on: LXRa homodimer (NR concentration 270 nM)
How it was run: as §1

[4] = tested on: LXRb:RXRa (NR concentration 270 nM, RXRa partner concentration 90 nM)
How it was run: as §1

[5] = tested on: LXRb homodimer (NR concentration 270 nM)
How it was run: as §1

[6] = tested on: PPARa:RXRa (NR concentration 270 nM, RXRa partner concentration 90 nM)
How it was run: as §1

[7] = tested on: PPARg:RXRa (NR concentration 180 nM, RXRa partner concentration 90 nM)
How it was run: as §1

[8] = tested on: PPARg:RXRa 270nM:90nM, anti-RXR (NR concentration 270 nM, RXRa partner concentration 90 nM)
How it was run: as §1

[9] = tested on: PPARg:RXRa 30nM:10nM, anti-RXR (NR concentration 30 nM, RXRa partner concentration 10 nM)
How it was run: as §1

[10] = tested on: PPARg:RXRa 90nM:30nM, anti-RXR (NR concentration 90 nM, RXRa partner concentration 30 nM)
How it was run: as §1

[11] = tested on: PPARg:RXRa DBDmut IVT, anti-RXR (DBD mutation: RXRa K156A/R161A, NR concentration 270 nM, RXRa partner concentration 90 nM)
How it was run: as §1

[12] = tested on: PPARg:RXRa IVT, anti-PPARg (NR concentration 270 nM, RXRa partner concentration 90 nM)
How it was run: as §1

[13] = tested on: PPARg DBDmut:RXRa IVT, anti-PPARg (DBD mutation: PPARg1 K132A/R137A, NR concentration 270 nM, RXRa partner concentration 90 nM)
How it was run: as §1

[14] = tested on: PPARg DBDmut IVT, anti-PPARg (DBD mutation: PPARg1 K132A/R137A, NR concentration 270 nM)
How it was run: as §1

[15] = tested on: PPARg homodimer (NR concentration 180 nM)
How it was run: as §1

[16] = tested on: PXR:RXRa (NR concentration 270 nM, RXRa partner concentration 90 nM)
How it was run: as §1

[17] = tested on: PXR homodimer (NR concentration 270 nM)
How it was run: as §1

[18] = tested on: RARa:RXR (NR concentration 270 nM, RXRa partner concentration 90 nM)
How it was run: as §1

[19] = tested on: RARa homodimer (NR concentration 270 nM)
How it was run: as §1

[20] = tested on: RARb:RXRa (NR concentration 270 nM, RXRa partner concentration 90 nM)
How it was run: as §1

Sequence	PBM binding z-score [1]	PBM binding z-score [2]	PBM binding z-score [3]	PBM binding z-score [4]	PBM binding z-score [5]	PBM binding z-score [6]	PBM binding z-score [7]	PBM binding z-score [8]	PBM binding z-score [9]	PBM binding z-score [10]	PBM binding z-score [11]	PBM binding z-score [12]	PBM binding z-score [13]	PBM binding z-score [14]	PBM binding z-score [15]	PBM binding z-score [16]	PBM binding z-score [17]	PBM binding z-score [18]	PBM binding z-score [19]	PBM binding z-score [20]
TCTGGTAGATCAACAGGAGGTTAAGAAAGATCGA	0.3	1.04	0.187	0.782	-0.582	1.24	-0.00962	1.19	2.17	1.82	0.912	0.0177	0.166	-0.137	0.335	0.736	-0.172	1.06	-0.145	0.269
ATCTCTAGGTAAAGACAGTTCAGTGAATGCAAAT	0.377	2.43	0.934	0.745	0.542	0.628	0.336	0.491	0.147	0.518	2.12	1.73	0.488	0.666	0.86	1.61	1	0.704	1.05	0.625
TCTAGTTGGTCAAAGGTCACACCCTCGAAATGCG	5.49	5.27	4.32	5.41	1.92	6.69	11.6	10.1	10.3	12.2	3.68	6.43	1.66	0.719	6.91	6.04	2.22	7.62	4.33	5.02
GGAACGAGGGCATTCGAGTTGATGGCATGGCGAT	1.48	1.27	-0.635	-0.299	-0.896	1.31	0.637	0.324	-0.665	-0.326	3	2.1	-0.485	-0.554	-0.644	3.26	1.55	0.115	-0.893	1.6
CGTCCAAGGTCAAAGGTTAGTGAAGAGATGACGG	7.74	5.92	1.42	5.09	1.54	6.47	8.94	7.84	7.41	8.3	3.36	4.86	2.1	1.08	6	6.05	1.47	7.8	1.93	5.22
CGTCCATGGTCATAGGAGGTCAGTGAAGACAGAT	1.81	3.6	1.31	2.3	-0.0706	2.59	0.994	1.19	-0.128	0.421	0.484	2.01	-0.127	-0.368	2.09	3.77	0.616	2.79	0.333	2.91
GGAACGAGGGCAAAGTTGATAACATCTGTCGACG	1.57	1.1	-0.134	1.12	-0.18	4.13	7.22	7.08	6.1	7.67	3.83	4.15	0.399	0.51	1.5	1.23	0.336	1.49	0.102	2.25
CCAACTGGGGCAAGGTTACCATAACGCACAGCCA	0.213	0.726	-0.0339	0.872	-0.862	2.49	4.28	4.62	2.01	4.22	5.12	5.51	0.138	-0.27	0.543	0.378	0.0268	0.879	0.291	1.78
TCGGCTAGGTCAACGATGGTCAGCTAATCTGCTA	3.23	2.31	-0.307	1.72	-0.717	3.14	1.75	2.37	1.62	2.03	3.13	3.06	-0.836	-0.603	1.19	1.58	-0.468	2.04	-0.329	3.97
ACTATTAGTTGAGACTAGGGCAACCGATAGGTTG	-0.2	-0.21	-0.416	-0.304	0.0178	0.296	0.679	0.33	0.227	-0.101	1.02	2.46	0.767	0.914	-0.0941	-0.323	-0.0618	-0.0584	0.518	0.583
AGAATGAGGTTACCAAAGATTAGGGAAACGCTTG	1.75	4.54	-0.368	1.72	-0.268	3.31	2.43	2.72	1.12	1.93	4.05	3.59	1.65	0.534	0.398	1.15	-0.168	1.88	0.039	2.06
CCTTACGGGTCTCTGACAGGTTATAGCATTTGGA	-0.234	0.159	-0.00475	-0.0139	-0.262	0.166	0.168	0.115	-0.351	-0.00111	0.625	-0.443	-0.515	-0.237	0.678	-0.13	-0.251	0.185	0.262	0.256
CGTCCAAGGTCAATGCTCGGTCAGTGAAAGCATT	5.98	5.55	2.7	4.04	0.788	5	3.34	3.99	1.61	2.79	3.28	3.36	-0.42	-0.828	2.78	3.93	0.774	5.12	0.202	5.11
CCTGCTAGGTCAGGGTCAGCTAATCTACAGTATG	3.6	2.42	-0.231	2.55	-0.944	3.92	2.82	3	0.682	1.83	3.18	3.55	-0.395	-0.875	0.967	2.73	-0.26	3.48	0.175	4.42
ATCGAAAGGTCGACGAGATGAGTATACACCGTTT	3.66	2.9	0.0102	2.41	0.483	4.04	2.7	2.66	1.14	1.85	0.534	1.36	1.43	1.08	1.2	2.24	0.2	2.77	0.514	3.79
GCTGCTAGGTCAGGTTGGTCAGCTAGCGGGTACG	1.15	0.736	-0.0466	0.193	-0.466	1.36	-0.0149	0.792	-0.603	0.329	2.9	1.88	-0.638	-1.03	0.481	0.0467	-1.01	0.604	-0.467	3.38
CCTACTGGGCCATCAGGTCATCGATATCAACGTT	1.37	1.07	0.687	1.38	-0.672	2.79	3.18	3.65	1.59	3.22	4.21	5.09	-0.466	-0.676	1.03	1.5	-0.0162	2.04	-0.0284	2.39
CTAACTAGGTCAAAGGTCAAAGTCGAGCCAACCA	8.53	7.32	5.19	7.21	2.96	7.74	14	11.2	13.1	13.2	9.01	9.15	2.95	1.6	4.42	7.03	1.84	8.76	2.8	5.8
CCGACTGGGGTAAAGGTTACCATACTCAGTACGA	1.25	1.37	-0.204	2.11	-0.702	5.22	11.1	9.31	8.82	10.7	3.8	5.39	0.251	0.0634	1.25	1.93	-0.316	3.23	0.475	2.02
AGTCAAAGTTCCCTAGGTAACGTAAGATTCAGCT	-0.33	-0.385	-0.0977	-0.4	-0.222	-0.259	0.281	0.455	0.0394	-0.0115	-0.23	0.612	-0.729	0.358	-0.325	0.00195	-0.697	-0.125	-0.463	0.687
ATCGAAAAGTCGAGGTGAGTATAGAGAAAGGGAA	0.304	0.67	-0.216	-0.238	-0.0548	0.326	0.344	-0.139	0.203	-0.312	-0.205	0.704	1.25	-0.338	0.107	-0.235	0.048	0.0313	-0.268	0.639
AGAACGAGGGCGATGAGTTGATAGCACGGGTGGC	-0.358	-0.46	-0.764	-0.815	-0.754	-0.167	0.665	-0.212	-0.297	-0.297	0.888	0.217	-0.427	-0.338	-0.143	0.367	1.89	-0.627	-0.34	0.39
AGAATGAGGTTACTAAGATCAGGGAATTGCGGTC	1.46	1.24	-0.205	0.978	-0.137	2.62	2.35	2.48	0.629	1.7	4.08	3.37	0.676	0.112	0.638	0.828	0.241	1.37	-0.455	1.74
ATCTCTAGGTAAGACTCAGATCAGTGAAGAACGC	0.264	0.336	0.262	-0.0617	0.692	-0.153	0.264	0.0019	0.134	0.3	1.51	1.26	-0.0293	0.583	0.669	-0.381	0.314	-0.0698	1.46	-0.146
CAAACTCGGTCACAGAGGTCAAAGTCCGTGCGTA	5.99	6.29	7.24	5.29	2.04	5.72	5.27	6.24	3.25	5.58	5.32	6.01	1.83	1.84	5.93	6.25	8.31	6.39	2.88	4.75
AGAATGAGGTTATGAAGATCAGGGAATTGCGGTC	1.75	1.53	0.162	1.04	-0.127	2.86	1.68	2.1	1.05	1.61	3.44	2.45	0.386	-0.347	0.625	1.18	0.111	1.87	0.262	1.7
GGAACGAGGGCCAAGTTGATAGCATCTGTCGACG	-0.236	-0.341	-0.454	-0.778	-0.949	0.213	0.734	1.4	0.144	0.913	0.254	-0.0508	-1.09	-0.973	-0.0593	-0.242	-0.456	-0.293	-0.285	0.806
TCTTGCAGGCCAGAGGGTCACTCAAGAGGTACGG	1.13	1.04	-0.621	1.3	-0.52	2.81	1.99	3.39	2.63	3.38	1.23	1.74	0.108	0.193	1.21	1.65	-0.469	2.21	-0.686	2.44

— the supplement of paper PMC6555819
